# Screening results: PubChem BioAssay, National Center for Advancing Translational Sciences (NCATS)
# An excerpt weighted towards active compounds, which were near 12% of everything screened.
# HP1b binding inh – blocks HP1-beta chromodomain binding to methylated histone tails; Potency, µM (titrated, usually from 114 µM), for the others: top-dose activity change, negative = inhibition, most hits filed as inhibitors; P83916; AlphaScreen HP1-beta / biotin-H3K9me3 peptide binding; 0.56% of 390,000 active; also: nearly all actives have a fitted effect of over 70% in size
#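 Compound inhibition of the preformed complex between 50 nM HP1-beta and 50 nM biotinylated H3K9me3 peptide was read by AlphaScreen. Buffer was PBS pH 7.4 with 0.01% Tween-20. Incubations ran 30 min at room temperature, with 10 ug/mL donor/acceptor beads.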
# JMJD2A Tudor – inhibitors of human JMJD2A Tudor domain. O75164. AlphaScreen JMJD2A-Tudor / H3K4me3 peptide binding. Potency, µM (top dose mostly 114 µM), without a hit: top-dose activity change, negative = inhibition, actives largely listed as inhibitors. 4.4% of 390,000 active. AID 504339; also: % is scaled to controls: 0 for no effect and ±100 for the full control effect; nearly all actives have a fitted effect of over 50% in size
# Target sequence (O75164 whole entry, looked up, the tested form may be a part): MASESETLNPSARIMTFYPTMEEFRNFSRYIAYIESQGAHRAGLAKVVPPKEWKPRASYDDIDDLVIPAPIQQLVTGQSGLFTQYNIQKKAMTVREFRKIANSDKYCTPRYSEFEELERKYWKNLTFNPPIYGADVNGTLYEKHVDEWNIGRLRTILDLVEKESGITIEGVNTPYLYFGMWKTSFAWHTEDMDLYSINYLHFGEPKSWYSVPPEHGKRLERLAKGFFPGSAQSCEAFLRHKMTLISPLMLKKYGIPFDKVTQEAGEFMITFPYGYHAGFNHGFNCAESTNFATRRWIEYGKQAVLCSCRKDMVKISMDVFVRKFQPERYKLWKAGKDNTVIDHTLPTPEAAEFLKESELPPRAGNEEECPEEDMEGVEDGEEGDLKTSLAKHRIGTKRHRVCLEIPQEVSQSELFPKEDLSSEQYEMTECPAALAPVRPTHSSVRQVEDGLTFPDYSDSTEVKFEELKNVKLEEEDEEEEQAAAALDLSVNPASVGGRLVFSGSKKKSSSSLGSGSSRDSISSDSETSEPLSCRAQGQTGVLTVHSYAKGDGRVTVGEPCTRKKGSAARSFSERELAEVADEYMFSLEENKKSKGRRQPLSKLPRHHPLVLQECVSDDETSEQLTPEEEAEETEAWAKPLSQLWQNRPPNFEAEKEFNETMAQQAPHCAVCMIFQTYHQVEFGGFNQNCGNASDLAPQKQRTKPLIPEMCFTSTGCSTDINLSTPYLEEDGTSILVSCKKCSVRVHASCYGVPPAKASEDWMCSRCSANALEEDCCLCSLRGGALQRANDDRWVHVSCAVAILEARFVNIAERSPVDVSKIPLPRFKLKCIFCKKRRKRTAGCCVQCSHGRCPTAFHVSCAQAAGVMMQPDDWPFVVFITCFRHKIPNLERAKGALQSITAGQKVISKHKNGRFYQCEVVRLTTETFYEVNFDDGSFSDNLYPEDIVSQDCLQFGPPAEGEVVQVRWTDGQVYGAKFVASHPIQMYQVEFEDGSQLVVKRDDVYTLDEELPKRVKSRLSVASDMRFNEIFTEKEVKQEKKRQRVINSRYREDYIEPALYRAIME
# BAZ2B block – BAZ2B (human) inhibition; AlphaScreen BAZ2B-H3K14Ac peptide displacement; Potency, µM (highest dose often 114 µM), inactives show top-dose activity change, negative = inhibition, most hits filed as inhibitors; AID 504333; 4.4% of 360,000 active; Q9UIF8; also: % is scaled to controls: 0 for no effect and ±100 for the full control effect; nearly all actives have a fitted effect of over 60% in size
#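 Complex of BAZ2B and biotin-H3K14Ac (50 nM apiece) forms over 30 min at RT, then faces library compounds up to 110 uM for another 30 min; AlphaScreen beads added, 20 min dark incubation, luminescence read.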
# Sfp inh – Sfp phosphopantetheinyl transferase inhibition. Potency, µM, inactives show largest response in the series, negative = inhibition, hits mostly inhibitors. Biochemical Sfp PPTase activity, qHTS. AID 1490. 3.5% of 310,000 active. Q9F4F7;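 also: the enzyme is Sfp with the accession as filed and its product quenches rhodamine fluorescence; 0% = enzyme reaction without inhibitor and -100% = no enzyme wells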
#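 With Hepes-Na pH 7.6 buffer containing 10 mM MgCl2, Sfp (15 nM) modified BHQ-2-YbbR (12.5 uM) using rhodamine-CoA (5 uM). Two reads 30 minutes apart at 525/598 nm yielded each well's rate.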
# G9a block – blocks human histone lysine methyltransferase G9a. Q96KQ7. G9a H3K9 monomethylation, AlphaScreen, 2 h. Potency, µM (doses to about 102 µM), for the others: at the highest dose activity, negative = inhibition, usual class: inhibitors. 8.8% of 350,000 active. AID 504332; also: % is scaled to controls: 0 for no effect and ±100 for the full control effect; nearly all actives have a fitted effect of over 75% in size
#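 Methyltransferase reactions run at room temperature for 2 h (20 nM enzyme, 500 nM biotin-H3K9 peptide, 20 uM SAM) after a 15 min compound preincubation; product detected by AlphaScreen beads and anti-H3K9me1 antibody.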
# PLK1 PBD block – blocks phosphopeptide binding to human PLK1 polo-box domain; Plk1 PBD binding of FITC phosphopeptide, fluorescence polarization; Potency, µM, inactives show max response, negative = inhibition, hits mostly inhibitors; 2.8% of 360,000 active; AID 720504; also: series mostly up to about 57 µM; % is scaled to controls: 0 for no effect and ±100 for the full control effect; nearly all actives have a fitted effect of over 65% in size
# Starred values were filed as active, the others as inactive; ? = inconclusive; . = not tested or not shown; [ ] = remark or other dose. Calls follow the shape of the dose curve; as a rule, active = well fitted curve in the direction sought with a large enough effect; inconclusive = small, poorly fitted or top-dose-only effect, or another doubt; inactive = no such curve, though single readings can be large; an effect the other way counts as inactive or inconclusive. Potency is read from the fitted curve at half-maximal effect.
SMILES,HP1b binding inh,JMJD2A Tudor,BAZ2B block,Sfp inh,G9a block,PLK1 PBD block
Cc1ccc(C)c(NC(=O)CN(C)S(=O)(=O)c2cccc3nsnc23)c1,47.8%,-25.7%,.,.,-0.9%[59 µM],.
CC(=O)OCC(=O)[C@@]1(O)[C@H](OC(C)=O)C[C@H]2[C@@H]3CCC4=CC(=O)C=C[C@]4(C)[C@@]3(F)[C@@H](O)C[C@@]21C,.,.,.,6.5%,36.8%[59 µM],.
Cc1ccc(-c2nc(CC(=O)Nc3cccc(S(=O)(=O)NC4=NCCC4)c3)cs2)cc1,20.0%,-16.2%,5.4%,.,-3.6%[12.7 µM],-7.2%
O=C(c1cccc(F)c1)N1CCC(N2CCOCC2)CC1,?,7.94µM*,50.1µM*,56.2µM*,?,-7.5%
NS(=O)(=O)c1ccc(-c2ccc(/C=C3\C(=O)Nc4cc(Cl)ccc43)o2)cc1,10.4%,-29.7%,56.2µM*,?,11.2µM*,-1.1%
COc1ccc(CCNc2ncnc3c2cnn3-c2cc(Cl)ccc2C)cc1,58.3%,-0.6%,1.4%,.,0.2%[59 µM],.
CCc1ccc(Sc2cc(C(=O)NCc3ccccc3OC)c3ccccc3n2)cc1,39.1%,-7.6%,9.3%,.,15.3%[59 µM],.
Cn1cccc1C(=O)N1CCC2(CC1)CCN(c1ncccn1)CC2,.,.,.,7.7%,-19.9%[12.7 µM],.
COc1ccc(CC(=S)N2CCOCC2)cc1,?,-18.9%[57.1 µM],-1.0%,15.8µM*,?,7.52µM*
COc1ccccc1CNCc1cc(=O)oc2c(C)c(C)ccc12,1.7%,-9.8%,8.4%,1.2%,-9.7%,-1.4%
O=[N+]([O-])c1ccc(Cl)c(C[n+]2cccc3ccccc32)c1,35.7%,1.4%,2.4%,20.2%,.,2.9%
Cc1ccccc1CCNC(=O)C1CC(O)CN1C(=O)Nc1ccccc1 (centres undefined),32.7%,-9.6%,-1.6%,6.3%,.,7.2%
C=CCN1C(=O)c2ccc(C(=O)NCC(=O)Nc3c(C)cc(C)cc3C)cc2C1=O,43.5%,-8.1%,-4.8%,.,27.0%[12.7 µM],7.4%
CCCCN1C(=O)C(O)=C(C(C)=O)C1c1ccccc1 (centres undefined),6.7%,-27.2%,?,5.5%,50.1µM*,-10.4%
Cc1ccc2[nH]c(=O)c(CN(C)C(=O)c3cccs3)cc2c1,?,-18.0%[11.4 µM],15.2%,-6.6%,2.9%,29.9µM*
N#Cc1ccccc1CSc1nnc(-c2ccc(Br)cc2)o1,25.2%,-8.6%,-11.8%,.,-3.2%[59 µM],.
COc1ccccc1N1CCN(C2CCN(C(=O)c3cccc(F)c3)CC2)CC1,?,28.2µM*,50.1µM*,-27.4%,8.91µM*,-6.8%
O=C(OCC1OC(n2ccc(=O)[nH]c2=O)C2OC12)c1ccccc1 (centres undefined),-5.2%,-9.1%,.,.,.,-6.7%
O=[N+]([O-])c1cccnc1Sc1ccc(Cl)cc1,?,56.2µM*,31.6µM*,-1.9%,44.7µM*,-1.2%
CC(C)CNC(=O)C(=O)Nc1c2c(nn1-c1ccccc1)CS(=O)(=O)C2,-20.0%,?,-28.0%,.,?,.
Oc1cccc(N2Cc3ccccc3C2)c1,22.1%,?,-24.6%,-7.5%,17.5%[2.33 µM],-17.3%
COc1cc(/C=N/NC(=S)NCCN2CCOCC2)cc(OC)c1O,22.3%,-26.1%,-8.4%,22.4µM*,?,-11.8%
CCOC(=O)c1ccc(NC(=O)c2c(NCc3cccs3)sc3c2CCCCC3)cc1,-23.0%,56.2µM*,?,.,7.94µM*,.
COc1cc(C)c(NC(=S)Nc2ccc(C)c(Cl)c2)cc1OC,?,-32.1%,-37.1%,-43.9%,?,?
Cc1ccc(CNC(=O)c2ccc3c(c2)CCN3S(=O)(=O)c2ccccc2)cc1,12.6%,-17.9%,-2.1%,.,5.62µM*,.
SMILES,HP1b binding inh,JMJD2A Tudor,BAZ2B block,Sfp inh,G9a block,PLK1 PBD block
Cc1[nH]c2ccccc2c1/C=N/NC(=O)c1cc(C(C)(C)C)[nH]n1,-3.8%,-23.5%,70.8µM*,2.3%,.,-11.7%
CCOC(=O)c1cc2c(=O)n3ccccc3nc2n(Cc2ccco2)c1=NC(=O)c1cccc(OC)c1,13.2%,-7.2%,-15.0%,28.2µM*,-24.0%,-6.9%
CCOC(=O)C1OC1(c1ccccc1)c1ccccc1 (centres undefined),19.8%,-12.3%,.,.,.,0.9%
COc1cccc(NC(=O)CCN2CCN(c3ccccc3F)CC2)c1,28.1%,-25.9%,1.5%,11.2%,10.0%[59 µM],0.6%
COC(=O)c1cccc(NS(=O)(=O)c2cccs2)c1C,7.8%,-4.6%,2.2%,2.3%,11.5%[59 µM],-0.9%
Cc1ccc(-c2ccc(/C=C3/NC(=O)NC3=O)o2)cc1[N+](=O)[O-],15.4%,-32.5%,-29.8%,?,?,-6.5%
Cc1cnc(CNc2ncncc2-c2cccnc2)cn1,.,.,.,-13.4%,10.5%[0.501 µM],.
CN1CCN(c2ccc(NC(=O)COc3ccc4ccccc4c3)cc2)CC1,12.2%,-25.2%,-18.4%,5.2%,35.5µM*,-6.5%
CCc1ccccc1NC(=O)CSc1nc(-c2ccccc2)nn1C(=O)c1cccc([N+](=O)[O-])c1,.,.,8.4%[57.1 µM],13.0%,9.1%[59 µM],.
COc1ccc(Oc2ncc3nc(CCc4ccccc4)c(=O)n(CCC#N)c3n2)cc1,.,.,.,7.1%,-3.4%[12.7 µM],.
COC(=O)[C@@]1(Cc2ccc(F)cc2)[C@H]2c3cc(C(=O)N4CCCC4)n(Cc4ccc(C)o4)c3C[C@H]2CN1C(=O)c1ccccc1,.,.,.,39.8µM*,.,-6.3%
CN(C)CC(CCC(CN(C)C)C(=O)c1ccccc1)C(=O)c1ccccc1 (centres undefined),-13.5%,-19.9%,-1.6%,-7.7%,44.7µM*,13.4µM*
CCC1(c2ccccc2)NC(=O)N(CC(=O)N(C)Cc2c(F)cccc2Cl)C1=O (centres undefined),28.7%,-5.3%,-15.2%,6.5%,44.7µM*,-0.4%
Cc1c(NC(=S)N/N=C/c2ccc([N+](=O)[O-])cc2O)c(=O)n(-c2ccccc2)n1C,28.5%,44.7µM*,14.1µM*,31.3%,1.5%,-19.2%
Nc1ccc2c(S(=O)(=O)O)cccc2c1S(=O)(=O)O,52.4%,-20.7%,.,.,.,0.4%
CCN(CC)CCNC(=O)c1ccc(NC(=O)c2cccc(S(=O)(=O)Nc3ccc(C)cc3)c2)cc1,21.8%,-22.2%,-17.3%,39.8µM*,?,-15.6%
CC1Cc2cc(S(=O)(=O)NCCc3ccccc3)ccc2N1C(=O)C1CCC1 (centres undefined),10.0%,-19.5%,1.9%,.,10.5%[59 µM],.
Cc1cc(F)ccc1S(=O)(=O)Nc1ncnc2sccc12,0.4%,-2.3%[11.4 µM],-20.4%,16.2%,21.5%,21.2µM*
CCCCCCSc1ccc([C@H]2N[C@@](CC(C)C)(C(=O)OC)[C@H]3C(=O)N(C)C(=O)[C@@H]23)cc1OC,15.5%,?,-1.8%,.,9.1%[12.7 µM],21.2µM*
CCOC(=O)c1c(N2C(=O)Nc3cc(Cl)c(Cl)cc3N2O)sc2c1CCCCC2,?,79.4µM*,?,-6.2%,.,13.4µM*
COC(=O)[C@@]1(Cc2ccc(OC)cc2)[C@H]2c3cc(C(=O)N(C)C)n(CCc4ccc(O)c(OC)c4)c3C[C@H]2CN1C(=O)c1ccccc1,.,.,.,20.7%,.,.
CC(=O)c1c(C)nc(-c2ccc(Cl)cc2)nc1N=CN(C)C,17.1%,?,79.4µM*,?,3.55µM*,2.9%
